Compound activity as filed in PubChem.
Pol iota inh: DNA polymerase iota (human) inhibition; Q9UNA4; 1% of 390,000 active; Potency, µM (top dose mostly 115 µM), actives largely listed as inhibitors; AID 588590; Pol iota fluorescent replication assay, 10 min
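Fluorescent replication assay read twice, at 0 min and 10 min after adding 50 nM (final) substrate. Enzyme (10 nM) and compounds were first incubated 15 min at room temperature; enzyme-free buffer wells were negative controls.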
WRN inhibitor: inhibitors of human WRN helicase; Q14191; WRN helicase unwinding, fluorescent forked duplex, kinetic; Potency, µM (highest dose often 114 µM), hits mostly inhibitors; 0.46% of 360,000 active; AID 651768; further: nearly all actives have a fitted effect of over 55% in size
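Fluorescence dequenching readout, ex 525 nm/em 598 nm, kinetic mode: forked duplex DNA (100 nM final) with adjacent fluorophore and quencher unwound by WRN (20 nM final) with 2 mM ATP. Compound preincubation 15 min, room temperature.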
FEN1 inhibitor: human FEN1 inhibition; P39748; Recombinant FEN1 flap cleavage, fluorescence, 15 min; Potency, µM (series often up to 114 µM), actives largely listed as inhibitors; 0.35% of 390,000 active; AID 588795; further: nearly all actives have a fitted effect of over 65% in size
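Reaction started by adding substrate (50 nM final) to 10 nM enzyme after 15 min room-temperature compound preincubation. Reads at 0 and 15 min, with data normalized and fitted to a four-parameter Hill equation.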
Pol beta inh-1: inhibitors of human DNA polymerase beta. Pol beta primer extension/strand displacement, fluorescence kinetic. P06746. Potency, µM (titrated, usually from 114 µM), usual class: inhibitors. 1.3% of 340,000 active
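Pol beta (10 nM) and compounds were preincubated 15 min at room temperature, then 50 nM substrate (final) started primer extension/strand displacement. Reads were taken at 0 and 10 min; concentration-response data were fitted to a four-parameter Hill equation.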
Pol kappa inh-1: inhibitors of human DNA polymerase kappa; 0.53% of 400,000 active; purified Pol kappa, fluorescent DNA synthesis assay, 10 min; Q9UBT6; Potency, µM (doses to about 107 µM), most hits filed as inhibitors
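Pol kappa 10 nM + cpd, 15 min RT; start w/ substrate 50 nM final; fluorescence kinetic read, 0 and 10 min. Neg ctrl: buffer, no enzyme.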
Pol eta inh-1: blocks human DNA polymerase eta activity; Q9Y253; recombinant Pol eta, fluorescent DNA replication assay; Potency, µM (top dose mostly 114 µM), usual class: inhibitors; 1.2% of 390,000 active
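Fluorescent replication assay: 50 nM final substrate added after a 15 min room-temperature compound preincubation with 10 nM enzyme. Signal taken at 0 min and again at 10 min.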
Pol beta inh-2: Inhibitors of human DNA polymerase beta, hit validation; shares compounds with Pol beta inh-1; Pol beta primer extension/strand displacement, fluorescence kinetic; Potency, µM, usual class: inhibitors; 87% of 250 active; AID 540280; calls by dose curve
Klenow counter: inhibits Klenow fragment polymerase in counter-screen; shares compounds with Pol beta inh-1; Klenow exo- polymerase counter-screen, fluorescent DNA substrate; 250 tested, under 10 active; activity change, negative = inhibition, % at 57.1 µM; AID 540300
HIV RT inh: counter-screen for DNA polymerase beta inhibitors: HIV-1 RT inhibition; HIV-1 RT polymerase activity, counter-screen; AID 540301; shares compounds with Pol beta inh-1; 250 tested, under 10 active; activity % (negative = inhibition, positive = activation), % at 57.1 µM
POLB inh gel: validation of human DNA polymerase beta inhibitors. shares compounds with Pol beta inh-1. radiolabeled primer extension gel assay, phosphorimager. inhibition, % at 10 µM. 91% of 110 active. AID 540325;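 active means inhibition at 10 µM of 30% or more; inconclusive means no clear call, values can overlap the other calls; inactive means inhibition at 10 µM under 30%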
POLI cherry-pick: Human Pol iota inhibitor confirmatory assay; shares compounds with Pol kappa inh-1; Pol iota primer extension, TAMRA/BHQ fluorescence; Potency, µM, actives largely listed as inhibitors; 77% of 1,500 active
GALK confirm: confirmation of human galactokinase (GALK) inhibitors. shares compounds with Pol eta inh-1. 70% of 150 active. Potency, µM (doses to about 115 µM), hits mostly inhibitors. purified GALK, Kinase-Glo ATP depletion luminescence
Redox cycling: generates H2O2 by redox cycling, flagging GALK artifacts | AID 2035 | 40% of 150 active | Phenol red-HRP H2O2 redox cycling, absorbance 600 nm | shares compounds with Pol eta inh-1 | Potency, µM (series often up to 115 µM), most hits filed as inhibitors
HEK293 viability: HEK-293 cytotoxicity, GALK inhibitor secondary; shares compounds with Pol eta inh-1; HEK-293 viability, ATP luminescence (CellTiter-Glo), 24/48 h; Potency, µM (highest dose often 46.1 µM), most hits filed as inhibitors; 10% of 170 active
Pol kappa inh-2: Pol kappa (human) inhibition, cherry-pick confirmation; shares compounds with Pol eta inh-1; Potency, µM, usual class: inhibitors; 76% of 920 active; purified Pol-kappa, fluorescent strand-displacement substrate; AID 720501
Pol eta inh-2: confirmation of human DNA polymerase eta inhibitors | 64% of 2,600 active | Pol eta primer extension, TAMRA/BHQ fluorescence, 10 min | shares compounds with Pol eta inh-1 | Potency, µM, most hits filed as inhibitors
Of the large screens only hits and unclear results are named; the others gave an inactive call (follow-up assays come after a bar, where shown). Compounds with a hit are over-represented: about 2.4% of the library has one in this group of screens. Unless noted, the call rests on the fitted dose curve; in most records, active means well fitted curve in the direction sought with a large enough effect; inconclusive means small, poorly fitted or top-dose-only effect, or another doubt; inactive means no such curve, though single readings can be large; an effect the other way counts as inactive or inconclusive.

O=C(CSc1nc2scc(-c3ccco3)c2c(=O)n1-c1ccccc1)NCC1CCCO1 (stereo not drawn)	Pol iota inh 40µM, Pol beta inh-1 11µM, Pol eta inh-1 inconclusive | Pol beta inh-2 inconclusive | Klenow counter inactive | HIV RT inh inactive | POLB inh gel 70
CCCN1CN=C(Nc2nc3ccccc3o2)NC1	none
COc1cccc(C(=O)Nc2ccc3c(c2)C(=O)c2ccccc2C3=O)c1	Pol iota inh inconclusive, WRN inhibitor inconclusive, Pol beta inh-1 10µM, Pol eta inh-1 inconclusive | Pol beta inh-2 14 | Klenow counter inconclusive | HIV RT inh inactive | POLI cherry-pick inconclusive
Cc1nnc(NC(=O)COc2ccc3c(C)cc(=O)oc3c2)s1	Pol iota inh inconclusive, WRN inhibitor inconclusive, Pol beta inh-1 20µM, Pol eta inh-1 10µM | Pol beta inh-2 22 | Klenow counter inactive | HIV RT inh inactive | POLB inh gel 96 | POLI cherry-pick 60 | Pol eta inh-2 76
Cc1ccc(-n2ncc3c(N4CCCCC4)ncnc32)cc1	none (no result: WRN inhibitor)
Cc1ccc(C(CCN(Cc2ccccc2)C(=O)c2ccco2)c2ccco2)cc1 (stereo not drawn)	Pol iota inh 20µM, WRN inhibitor inconclusive, Pol beta inh-1 10µM, Pol kappa inh-1 50.1µM, Pol eta inh-1 17.8µM | Pol beta inh-2 15.8 | Klenow counter inactive | HIV RT inh inactive | Pol eta inh-2 84.9
Cc1c(O)cc2c(c1O)C(=O)CC(c1ccc(O)cc1)O2 (stereo not drawn)	Pol iota inh inconclusive, FEN1 inhibitor inconclusive, Pol beta inh-1 1.3µM, Pol kappa inh-1 14µM, Pol eta inh-1 8.9µM | Pol beta inh-2 5 | Klenow counter inactive | HIV RT inh inactive | Pol eta inh-2 inconclusive
CCOc1ccc(C(=O)c2cn(CC(=O)Nc3cccc(OC)c3)c3cc4c(cc3c2=O)OCCO4)cc1	none (no result: WRN inhibitor)
CC(C)(C)c1nc2ccccc2c2nnc(SCC(=O)Nc3nc4ccccc4s3)n12	Pol iota inh 45µM, Pol beta inh-1 0.18µM | Pol beta inh-2 inconclusive | Klenow counter inactive | HIV RT inh inactive | POLB inh gel 85
COc1ccc(CNc2ncnc3ccc(-c4ccc5c(c4)OCO5)cc23)c(OC)c1	none (no result: Pol iota inh, WRN inhibitor, FEN1 inhibitor, Pol beta inh-1, Pol eta inh-1)
CCc1ccccc1Nc1nn2c(=O)c3ccc(C(=O)NCc4ccc(C)cc4)cc3nc2s1	none (no result: WRN inhibitor)
CC(=O)Nc1ccc(C(=O)Nc2cccc(-c3cnc4ccccc4n3)c2)cc1	Pol beta inh-1 4.5µM, Pol eta inh-1 inconclusive | Pol beta inh-2 14 | Klenow counter inactive | HIV RT inh inactive | POLI cherry-pick 30 | Pol kappa inh-2 47 | Pol eta inh-2 inconclusive
O=C(COc1ccccc1)Nc1ccccc1C(=O)OCc1cc(=O)n2nc(C3CC3)sc2n1	none (no result: WRN inhibitor)
O=C(Cn1nc(-c2ccccc2)nc(Cc2ccccc2)c1=O)Nc1ccccc1	none (no result: WRN inhibitor)
COCCn1c(C)cc(C(=O)COC(=O)c2cc3c(s2)CCC3)c1C	Pol iota inh inconclusive, WRN inhibitor inconclusive, Pol beta inh-1 10µM, Pol kappa inh-1 39.8µM, Pol eta inh-1 8.91µM | Pol beta inh-2 31.6 | Klenow counter inactive | HIV RT inh inactive | POLB inh gel 84.2 | POLI cherry-pick 37.7 | Pol eta inh-2 67.5
O=C1/C(=C\c2ccc(O)c(O)c2)C(c2ccccc2)=NN1c1ccccc1	Pol iota inh 22µM, WRN inhibitor inconclusive, Pol beta inh-1 8.9µM, Pol kappa inh-1 71µM, Pol eta inh-1 8.9µM | Pol beta inh-2 7.1 | Klenow counter inactive | HIV RT inh inactive | GALK confirm inconclusive | Redox cycling inconclusive | HEK293 viability inactive | Pol kappa inh-2 19 | Pol eta inh-2 43
O=C(O)CCC/C=C\C[C@H]1C(=O)C[C@@H](O)[C@@H]1/C=C/[C@@H](O)CCc1ccccc1	none (no result: Pol iota inh, WRN inhibitor, FEN1 inhibitor, Pol beta inh-1, Pol eta inh-1)
CCOC(=O)c1scc(-c2ccccc2)c1S(=O)(=O)N1CCN(c2ccccc2OC)CC1	none (no result: WRN inhibitor)
C=CCn1c2ccccc2c2nnc(SCC(N)=O)nc21	none
Cc1nc2cc(-c3ccsc3-n3c(C)ccc3C)[nH]n2c(=O)c1Cl	Pol iota inh inconclusive, WRN inhibitor inconclusive, FEN1 inhibitor inconclusive, Pol beta inh-1 10µM, Pol kappa inh-1 inconclusive, Pol eta inh-1 25µM | Pol beta inh-2 28 | Klenow counter inactive | HIV RT inh inactive | POLB inh gel 74 | Pol kappa inh-2 30 | Pol eta inh-2 30
